Shown are actives, neighbours in structure and some others; about 8% of the full set was active somewhere.
LASV entry inh – qHTS for Inhibitors of binding or entry into cells for Lassa Virus. Lassa virus pseudotype entry inhibition, cell reporter. Potency, µM (doses to about 37.9 µM), without a hit: top-dose activity change, negative = inhibition, actives largely listed as inhibitors. 1.2% of 300,000 active; calls by dose curve; tested in HEK293 cells; further: potency means the concentration at half of the fitted maximal effect; on the % scale 0 is the no-effect control and ±100 the full control effect; nearly all actives have a fitted effect of over 50% in size
MARV entry inh – qHTS for inhibitors of binding or entry into cells for Marburg Virus; AID 540276, 2011; Marburg virus pseudotyped entry inhibition, cell reporter; 1.8% of 300,000 active; Potency, µM (doses to about 37.8 µM), for inactives: at the top dose activity change, negative = inhibition, usual class: inhibitors; calls by dose curve; tested in HEK293 cells; further: potency means the concentration at half of the fitted maximal effect; on the % scale 0 is the no-effect control and ±100 the full control effect
SARS PLpro yeast – qHTS of Yeast-based Assay for SARS-CoV PLP | 0.19% of 330,000 active | Potency, µM (doses to about 32.9 µM), without a hit: top-dose activity, positive = growth rescue, actives largely listed as activators | S. cerevisiae expressing SARS-CoV PLpro, growth rescue; calls by dose curve; further: potency means the concentration at half of the fitted maximal effect; 0% is about no effect; nearly all actives have a fitted effect of over 55% in size
HCMV inh – qHTS Assay for inhibitors of the human cytomegalovirus (HCMV) | HFF cells, HCMV-luciferase reporter, 72 h; stronger effect = lower value | activity change, negative = inhibition, % at 57.5 µM | 4.5% of 410,000 active; in the data active means activity change below about -60%; inconclusive means no clear call, values can overlap the other calls; inactive means above about -39%; further: on the % scale 0 is the no-effect control and ±100 the full control effect
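Two-dose cell screen: HFF monolayers treated with compounds and infected with luciferase-expressing HCMV at 1 PFU/cell, 72 h at 37C, then lysed for luciferase measurement.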
FMDV antiviral – High Throughput Screening for Foot and Mouth Disease Virus Antivirals | AID 1159524, 2015 | Potency, µM (doses to about 57.9 µM), inactives show top-dose activity change, negative = inhibition, usual class: inhibitors | 1.2% of 410,000 active | FMDV antiviral cell-based qHTS; calls by dose curve; tested in HEK293T cells; further: read-out not given here; potency means the concentration at half of the fitted maximal effect; on the % scale 0 is the no-effect control and ±100 the full control effect; nearly all actives have a fitted effect of over 45% in size
HCV inhibitor – qHTS Assay for Inhibitors of Hepatitis C Virus (HCV); Huh7.5.1 HCVcc-Cre infection, luciferase reporter, 44 h; Potency, µM (doses to about 41.8 µM), inactives show at the top dose activity change, negative = inhibition, hits mostly inhibitors; 3.4% of 340,000 active; AID 651820, 2012; active means well fitted inhibition curve with a large enough effect; inconclusive means small, poorly fitted or top-dose-only effect, or another doubt; inactive means no such curve, though single readings can be large or run the other way; further: potency means the concentration at half of the fitted maximal effect; on the % scale 0 is the no-effect control and ±100 the full control effect
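Whole-lifecycle infectious HCVcc-Cre system; cells 1,000/well, compound then virus (~0.5 moi) added 4 h after plating, 44 h culture. Luciferase read 15 sec following 15 min substrate incubation, room temp.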
An asterisk follows results filed as active; ? = inconclusive; nt = no result given; [ ] = remark or other dose.

SMILES | LASV entry inh | MARV entry inh | SARS PLpro yeast | HCMV inh | FMDV antiviral | HCV inhibitor
CC(C)C[C@H]1CNC(=O)C(=O)N1C[C@H]1CCCN1C[C@H](CC(C)C)N1C[C@H](Cc2ccccc2)N(CC2CCCCC2)C(=O)C1=O | nt | nt | nt | -1.5 | 25.2% | nt
CC(=O)c1ccc(NS(=O)(=O)c2ccc(Br)s2)cc1 | -12.6%[46.1 µM] | -2.9%[46.1 µM] | nt | 0.3 | 34.9% | nt
CCC(CC)NC(=O)Nc1ccc(C)cc1 | ? | 1.3%[46.1 µM] | -0.8% | 27.5 | -14.9% | -8.2%
COc1cccc2c1[C@H](C=Cc1ccccc1)[C@@H]([C@H](O)CN=[N+]=[N-])OC2 | nt | -5.1%[14.2 µM] | nt | nt | nt | nt
CC(C)C[C@@H](CN1CCC[C@H]1CN1C(=O)C(=O)NC[C@@H]1Cc1ccccc1)N1C[C@H](Cc2ccc(O)cc2)N(CC2CCCCCC2)C(=O)C1=O | nt | nt | nt | -103.0* | -20.2% | nt
COC(=O)N[C@H](CC(C)=O)c1cccc(F)c1 | nt | -6.7%[14.2 µM] | nt | nt | nt | nt
c1ccc(-c2nn3cnnc3c3ccccc23)cc1 | nt | nt | -4.9% | 4.8 | -17.9% | ?
Cc1ccc(NC(=O)c2ccc(OCc3c(C)noc3C)cc2)cc1 | nt | nt | -1.8% | -8.0 | nt | nt
COc1ccc(-c2ccc(C(=O)NCC3Cc4cccc(-c5nc(C)cnc5C)c4O3)o2)cc1 (stereo unspecified) | nt | nt | nt | nt | -14.8% | nt
Cc1ccc(F)cc1NC(=S)NCCc1ccccc1 | 13.0% | -15.7% | ? | -38.2 | 6.4% | 10µM*
COc1ccc(-c2nc3n(n2)C(c2ccccc2F)C(C(=O)Nc2cccnc2)=C(C)N3)cc1OC (stereo unspecified) | -6.2%[46.1 µM] | -16.1%[46.1 µM] | nt | 33.3 | -17.3% | nt
O=C(Nc1ccc2c(c1)OCO2)N1CCCC1 | nt | nt | -0.3% | -7.2 | 42.4% | 4.8%
CCN(Cc1ccncc1)Cc1nc(CC2CC2)no1 | ? | 1.1%[46.1 µM] | -0.5% | -60.1* | -17.3% | 15.4%
COc1ccc(NC(=O)c2cc(-c3cc(Cl)ccc3OC)n[nH]2)c(OC)c1 | nt | nt | nt | -34.9 | -16.7% | nt
Cc1ccc(CN2C(=O)N/C(=C\c3ccc(N4CCOCC4)cc3)C2=O)cc1 | 0.0461µM* | 8.2% | -6.2% | -7.3 | -13.0% | 12.6%
CCc1cccc(NC(=O)Cn2c3[n+](c4ccc(C(F)(F)F)cc42)CCCCC3)c1 | 3.1% | 17.1% | -13.1% | -64.0* | -15.3% | ?
CS(=O)(=O)c1ccc(NC(=O)c2cc3c(cc2Cl)N2CCCCCC2=NS3(=O)=O)cc1 | -5.4% | ? | nt | -27.2 | -4.8% | 35.8%
O=C(CC1c2ccccc2C=C(c2ccsc2)N1c1ccc(-c2cccnc2)cc1)C1CC1 (stereo unspecified) | nt | nt | nt | -78.9* | 0.0% | nt
CCOc1ccc(-n2c(C)nc3c(cnn3-c3ccc(Cl)cc3)c2=O)cc1 | -0.8% | 0.8% | -0.3% | -25.6 | -14.7% | 10.9%
CCn1c(N2CCC(Cc3ccccc3)CC2)nc2c1c(=O)[nH]c(=O)n2C | ? | ? | -5.7% | 43.6 | 28.2µM* | -23.1%
Cc1cc(Br)ccc1NC(=S)Nc1cccc([N+](=O)[O-])c1 | -3.4% | 25.5% | -13.1% | -63.7* | -23.5% | ?
CC1=NOC(=O)/C1=C\c1ccc(-c2ccc(Cl)cc2Cl)o1 | ? | 0.6% | -17.4% | -75.0* | ? | -17.0%
FC(F)(F)c1cc(CO[C@@H]2CCCN[C@@H]2c2ccccc2)cc(C(F)(F)F)c1 | nt | nt | nt | 23.6 | ? | 3.55µM*
c1cncc(OC2CCN(Cc3ccc4c(c3)CN(Cc3ccc5c(c3)OCCO5)CCO4)CC2)c1 | nt | nt | nt | nt | -19.4% | nt
COCc1c(C(=O)N2CCC(N(C)C)C2)cnn1-c1ncc2c(n1)-c1ccccc1CCC2 (stereo unspecified) | nt | nt | nt | nt | -8.7% | nt
SMILES | LASV entry inh | MARV entry inh | SARS PLpro yeast | HCMV inh | FMDV antiviral | HCV inhibitor
O=C(CNC(=S)N(Cc1ccccc1)Cc1ccccc1F)NCc1ccccc1 | ? | ? | -3.6% | ? | 32.8% | -10.0%
COc1ccc([C@H]2CC(=O)C=C(c3ccnc4ccc(Cl)cc34)C2)cc1 | nt | nt | 5.3% | -77.8* | ? | ?
CN(C(=O)c1cccc(NC(=O)Cc2ccc(NC(=O)C3CCCN(C(=O)C4CCCC4)C3)cc2)c1)C1CCCCC1 (stereo unspecified) | nt | nt | nt | -21.0 | ? | ?
NS(=O)(=O)c1cccc(NC(=O)COC(=O)CCc2ccccc2)c1 | -8.7% | 2.9%[46.1 µM] | -0.1% | 81.3 | -4.0% | 26.1%
COc1cc(C(CCN2CCCC2)c2c(OC)cc(OC)c3c(C)cc(=O)oc23)cc(OC)c1OC (stereo unspecified) | nt | nt | 0.1% | -25.6 | 7.5% | 10µM*
CNC(=O)[C@H]1O[C@@H](n2cnc3c(NCc4ccc(N)cc4)ncnc32)[C@H](O)[C@@H]1O | 4.4% | -2.1% | nt | nt | -7.7% | nt
CCCc1cc(=O)[nH]c(SCC(=O)Nc2ccc(OC)c(S(=O)(=O)N3CCCCC3)c2)n1 | nt | nt | -1.5% | -3.1 | -6.6% | ?
Cc1sc2ncnc(NCCN3CCOCC3)c2c1C | -28.8% | ? | 4.0% | -76.3* | ? | 11.2µM*
Cc1ccccc1NC(=O)Cn1c(=O)n(Cc2ccc3c(c2)OCO3)c(=O)c2oc3ccccc3c21 | 5.3%[46.1 µM] | nt | nt | -16.1 | 20.4% | nt
CCn1cc(SCC(=O)NCc2ccc3c(c2)OCO3)c2ccccc21 | nt | nt | -1.4% | 26.5 | 5.1% | 10µM*
Cc1ccccc1NS(=O)(=O)c1cc(C(=O)NCc2ccco2)ccc1C | 1.64µM* | -6.8% | -1.4% | -29.7 | 8.3% | ?
COc1ccccc1Nc1nnc(SCC2CCCCO2)s1 (stereo unspecified) | nt | 7.08µM* | 2.6% | 89.7 | -48.3% | 7.94µM*
Cc1ccccc1C(O)c1cccnc1 (stereo unspecified) | 17.7% | 15.5% | 5.6% | -60.7* | -23.8% | 14.8%
C#Cc1ccc([C@H]2C=C(C(=O)OCC=C)O[C@@H](OCc3ccc(CO)cc3)C2)cc1 | nt | nt | nt | 5.9 | -2.2% | 22.3%
COc1ccc2cc3c(N)nn(C(=O)c4ccc(Cl)c([N+](=O)[O-])c4)c3nc2c1 | 1.7% | ? | -15.9% | -90.9* | -1.7% | -4.6%
COc1ccc(NC(=O)CN(c2ccccc2)S(=O)(=O)c2ccccc2)c(OC)c1 | nt | nt | 0.9% | -32.9 | -6.5% | ?
COc1ccc(OC)c(Nc2nc(-c3cccs3)cs2)c1 | 8.3% | -0.6% | -17.7% | 66.6 | nt | 14.1µM*
O=C(CNC(=O)c1ccc(Br)o1)NC1CCCCC1 | nt | nt | -6.3% | 26.0 | 47.6% | 1.5%
CC(/C=N/NC(=O)c1cc(-c2ccc(Cl)cc2)nc2ccccc12)=C\c1ccco1 | ? | ? | 12.5%[6.58 µM] | -83.2* | -5.0% | ?
O=C1CC(c2ccc3c(c2)OCCO3)Oc2ccc([N+](=O)[O-])cc21 (stereo unspecified) | nt | nt | 0.0% | -76.6* | ? | -3.8%
CCCc1ccc(C(=O)/C=C/N(C)C)cc1 | ? | ? | -1.9% | -5.0 | -27.6% | 2.5%

Source: PubChem
